Test results: the supplement of paper PMC10849652
Of roughly 7,900 targets only a part is listed; those with a hit were picked by preference. About 0.6% of all pairs of compound and target were hits.

What was measured:
Experiment in all cases: log2 fold change, soluble protein after heating vs DMSO (PISA); higher = thermal stabilisation; K562 cells, 10 uM, 30 min; active = over 0.2 and 3.5 SD of the protein, either way, in both replicates (recomputed)
[1] = compound: CC[C@@H]1C(=O)N(C)c2cnc(Nc3ccc(C(=O)NC4CCN(C)CC4)cc3OC)nc2N1C1CCCC1
In short: (§1)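 K562 cells at 2×10^6 cells/mL were exposed to 10 μM compound for 30 min, then aliquots were heated for 3 min across 48°C-58°C, pooled, and extracted in PBS containing 0.5% NP-40 at 4°C. The supernatant after 21,000xg for 90 min was taken as soluble protein and measured by TMTpro 16plex LC-MS/MS with channel sums equalised. Thermal stability is reported relative to control samples, with values from duplicates. Fold changes are given on a log2 scale.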

volasertib = compound: CC[C@@H]1C(=O)N(C)c2cnc(Nc3ccc(C(=O)N[C@H]4CC[C@H](N5CCN(CC6CC6)CC5)CC4)cc3OC)nc2N1C(C)C [volasertib]
In short: as §1

[2] = compound: CC[C@H](C)N1C=C(C2=C(C=C(C=C21)C3=CN=C(C=C3)N4CCNCC4)C(=O)NCC5=C(C=C(NC5=O)C)C)C
In short: as §1

epoxomicin = compound: CC[C@H](C)[C@@H](C(=O)N[C@@H]([C@@H](C)O)C(=O)N[C@@H](CC(C)C)C(=O)[C@]1(CO1)C)NC(=O)[C@H]([C@@H](C)CC)N(C)C(=O)C [epoxomicin]
In short: as §1

[3] = compound: CCn1c(C(=O)N(C2CC2)C2CC2)cc2c3c(ncn3C)c(Nc3cc(C)n(C)n3)nc21
In short: as §1

[4] = compound: CCn1cc(-c2ccnc3[nH]c(-c4cccc(CN(C)C)c4)cc23)c(-c2ccc(NC(=O)N(C)C)cc2)n1
In short: as §1

[5] = compound: CN(C)CC(=O)Nc1ccc2[nH]c(=O)c3ccccc3c2c1
In short: as §1

rosiglitazone = compound: CN(CCOC1=CC=C(C=C1)C[C@H]2C(=O)NC(=O)S2)C3=CC=CC=N3 (racemic) [rosiglitazone]
In short: as §1

[6] = compound: CN1C2=C(C3=C1C(=O)N(N=C3)CC4=CC(=CC=C4)N)SC(=C2)S(=O)C
In short: as §1

[7] = compound: CN1CCC(CNc2ccc3ncc(-c4cccc(OC(F)(F)F)c4)n3n2)CC1
In short: as §1

saracatinib = compound: CN1CCN(CCOc2cc(OC3CCOCC3)c3c(Nc4c(Cl)ccc5c4OCO5)ncnc3c2)CC1 [saracatinib]
In short: as §1

sotrastaurin = compound: CN1CCN(c2nc(C3=C(c4c[nH]c5ccccc45)C(=O)NC3=O)c3ccccc3n2)CC1 [sotrastaurin]
In short: as §1

alvocidib = compound: CN1CC[C@H](c2c(O)cc(O)c3c(=O)cc(-c4ccccc4Cl)oc23)[C@H](O)C1 [alvocidib]
In short: as §1

Tubastatin A = compound: CN1CCc2c(c3ccccc3n2Cc2ccc(C(=O)NO)cc2)C1 [Tubastatin A]
In short: as §1

[8] = compound: CNC(=O)C1=CC=CC=C1NC2=NC(=NC=C2Cl)NC3=C(C=C(C=C3)N4CCOCC4)OC
In short: as §1

defactinib = compound: CNC(=O)c1ccc(Nc2ncc(C(F)(F)F)c(NCc3nccnc3N(C)S(C)(=O)=O)n2)cc1 [defactinib]
In short: as §1

rucaparib = compound: CNCc1ccc(-c2[nH]c3cc(F)cc4c3c2CCNC4=O)cc1 [rucaparib]
In short: as §1

[9] = compound: CNc1nc(-c2ccc3c(N)n[nH]c3c2)cc(N2C[C@@H](C(=O)NC3CCCCC3)CC[C@H]2C)n1
In short: as §1

encorafenib = compound: COC(=O)N[C@@H](C)CNc1nccc(-c2cn(C(C)C)nc2-c2cc(Cl)cc(NS(C)(=O)=O)c2F)n1 [encorafenib]
In short: as §1

[10] = compound: COC(=O)[C@H](CCSC)NC(=O)C1=C(C=C(C=C1)NC[C@H](CS)N)C2=CC=CC=C2
In short: as §1

Measured: log2 fold change

NEMP1 (UniProt O14524)
inactive: [1] 0.007 | volasertib -0.128 | [2] -0.023 | epoxomicin 0.015 | [3] 0.08 | [4] 0.018 | [5] -0.003 | rosiglitazone 0.048 | [6] 0.01 | [7] -0.106 | saracatinib -0.001 | sotrastaurin -0.012 | alvocidib -0.015 | Tubastatin A -0.002 | [8] -0.111 | defactinib 0.021 | rucaparib 0.026 | [9] -0.045 | encorafenib -0.039 | [10] 0.053

NRF1 isoform 4 (UniProt Q16656)
Chain of UniProt Q16656 (Q16656 whole entry, looked up): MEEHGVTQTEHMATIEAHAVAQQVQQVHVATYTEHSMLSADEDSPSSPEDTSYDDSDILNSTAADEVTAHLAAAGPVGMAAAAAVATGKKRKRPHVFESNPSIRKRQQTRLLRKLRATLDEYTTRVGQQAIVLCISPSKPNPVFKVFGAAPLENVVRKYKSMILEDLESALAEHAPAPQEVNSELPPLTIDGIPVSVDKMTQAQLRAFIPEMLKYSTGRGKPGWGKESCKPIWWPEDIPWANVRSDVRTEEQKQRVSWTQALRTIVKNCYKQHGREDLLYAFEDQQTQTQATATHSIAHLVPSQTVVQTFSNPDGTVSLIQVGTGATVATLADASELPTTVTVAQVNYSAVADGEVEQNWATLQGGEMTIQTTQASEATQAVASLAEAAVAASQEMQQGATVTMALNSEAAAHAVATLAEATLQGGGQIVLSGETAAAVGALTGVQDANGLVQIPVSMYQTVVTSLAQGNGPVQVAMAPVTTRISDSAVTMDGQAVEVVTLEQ
active: volasertib -0.501 | defactinib -0.34
inactive: [1] -0.173 | [2] 0.087 | epoxomicin 0.268 | [3] -0.056 | [4] 0.035 | [5] 0.08 | rosiglitazone 0.1 | [6] -0.084 | [7] 0.037 | saracatinib 0.102 | sotrastaurin -0.045 | alvocidib -0.159 | Tubastatin A 0.015 | [8] -0.016 | rucaparib -0.11 | [9] -0.061 | encorafenib 0.036 | [10] 0.015

MINK1 (UniProt Q8N4C8)
inactive: [1] -0.01 | volasertib -0.149 | [2] 0.056 | epoxomicin -0.009 | [3] -0.011 | [4] -0.069 | [5] -0.035 | rosiglitazone 0.011 | [6] -0.004 | [7] -0.137 | saracatinib -0.052 | sotrastaurin -0.009 | alvocidib -0.027 | Tubastatin A -0.015 | [8] -0.007 | defactinib -0.069 | rucaparib -0.033 | [9] -0.029 | encorafenib 0.044 | [10] 0.012

MSH6 (UniProt P52701)
active: volasertib -0.683
inactive: [1] -0.306 | [2] 0.227 | epoxomicin 0.097 | [3] -0.127 | [4] -0.089 | [5] 0.172 | rosiglitazone 0.179 | [6] -0.044 | [7] -0.261 | saracatinib -0.142 | sotrastaurin -0.278 | alvocidib -0.255 | Tubastatin A 0.127 | [8] -0.049 | defactinib -0.379 | rucaparib -0.014 | [9] 0.102 | encorafenib 0.141 | [10] -0.098

MNAT1 (UniProt P51948)
inactive: [1] 0.029 | volasertib -0.027 | [2] -0.029 | epoxomicin -0.057 | [3] -0.006 | [4] 0.015 | [5] 0.032 | rosiglitazone -0.027 | [6] -0.011 | [7] 0.015 | saracatinib -0.017 | sotrastaurin 0 | alvocidib -0.002 | Tubastatin A 0.006 | [8] 0.012 | defactinib -0.03 | rucaparib -0.046 | [9] -0.004 | encorafenib -0.006 | [10] -0.009

MORF4L2 (UniProt Q15014)
inactive: [1] 0.074 | volasertib 0.023 | [2] 0.014 | epoxomicin 0.085 | [3] 0.014 | [4] 0.075 | [5] -0.125 | rosiglitazone -0.051 | [6] 0.12 | [7] 0.076 | saracatinib -0.002 | sotrastaurin -0.01 | alvocidib 0.022 | Tubastatin A 0.136 | [8] -0.003 | defactinib 0.011 | rucaparib 0.056 | [9] -0.1 | encorafenib 0.04 | [10] 0.066

MYH10 isoform 3 (UniProt P35580)
Chain of UniProt P35580 (P35580 whole entry, looked up): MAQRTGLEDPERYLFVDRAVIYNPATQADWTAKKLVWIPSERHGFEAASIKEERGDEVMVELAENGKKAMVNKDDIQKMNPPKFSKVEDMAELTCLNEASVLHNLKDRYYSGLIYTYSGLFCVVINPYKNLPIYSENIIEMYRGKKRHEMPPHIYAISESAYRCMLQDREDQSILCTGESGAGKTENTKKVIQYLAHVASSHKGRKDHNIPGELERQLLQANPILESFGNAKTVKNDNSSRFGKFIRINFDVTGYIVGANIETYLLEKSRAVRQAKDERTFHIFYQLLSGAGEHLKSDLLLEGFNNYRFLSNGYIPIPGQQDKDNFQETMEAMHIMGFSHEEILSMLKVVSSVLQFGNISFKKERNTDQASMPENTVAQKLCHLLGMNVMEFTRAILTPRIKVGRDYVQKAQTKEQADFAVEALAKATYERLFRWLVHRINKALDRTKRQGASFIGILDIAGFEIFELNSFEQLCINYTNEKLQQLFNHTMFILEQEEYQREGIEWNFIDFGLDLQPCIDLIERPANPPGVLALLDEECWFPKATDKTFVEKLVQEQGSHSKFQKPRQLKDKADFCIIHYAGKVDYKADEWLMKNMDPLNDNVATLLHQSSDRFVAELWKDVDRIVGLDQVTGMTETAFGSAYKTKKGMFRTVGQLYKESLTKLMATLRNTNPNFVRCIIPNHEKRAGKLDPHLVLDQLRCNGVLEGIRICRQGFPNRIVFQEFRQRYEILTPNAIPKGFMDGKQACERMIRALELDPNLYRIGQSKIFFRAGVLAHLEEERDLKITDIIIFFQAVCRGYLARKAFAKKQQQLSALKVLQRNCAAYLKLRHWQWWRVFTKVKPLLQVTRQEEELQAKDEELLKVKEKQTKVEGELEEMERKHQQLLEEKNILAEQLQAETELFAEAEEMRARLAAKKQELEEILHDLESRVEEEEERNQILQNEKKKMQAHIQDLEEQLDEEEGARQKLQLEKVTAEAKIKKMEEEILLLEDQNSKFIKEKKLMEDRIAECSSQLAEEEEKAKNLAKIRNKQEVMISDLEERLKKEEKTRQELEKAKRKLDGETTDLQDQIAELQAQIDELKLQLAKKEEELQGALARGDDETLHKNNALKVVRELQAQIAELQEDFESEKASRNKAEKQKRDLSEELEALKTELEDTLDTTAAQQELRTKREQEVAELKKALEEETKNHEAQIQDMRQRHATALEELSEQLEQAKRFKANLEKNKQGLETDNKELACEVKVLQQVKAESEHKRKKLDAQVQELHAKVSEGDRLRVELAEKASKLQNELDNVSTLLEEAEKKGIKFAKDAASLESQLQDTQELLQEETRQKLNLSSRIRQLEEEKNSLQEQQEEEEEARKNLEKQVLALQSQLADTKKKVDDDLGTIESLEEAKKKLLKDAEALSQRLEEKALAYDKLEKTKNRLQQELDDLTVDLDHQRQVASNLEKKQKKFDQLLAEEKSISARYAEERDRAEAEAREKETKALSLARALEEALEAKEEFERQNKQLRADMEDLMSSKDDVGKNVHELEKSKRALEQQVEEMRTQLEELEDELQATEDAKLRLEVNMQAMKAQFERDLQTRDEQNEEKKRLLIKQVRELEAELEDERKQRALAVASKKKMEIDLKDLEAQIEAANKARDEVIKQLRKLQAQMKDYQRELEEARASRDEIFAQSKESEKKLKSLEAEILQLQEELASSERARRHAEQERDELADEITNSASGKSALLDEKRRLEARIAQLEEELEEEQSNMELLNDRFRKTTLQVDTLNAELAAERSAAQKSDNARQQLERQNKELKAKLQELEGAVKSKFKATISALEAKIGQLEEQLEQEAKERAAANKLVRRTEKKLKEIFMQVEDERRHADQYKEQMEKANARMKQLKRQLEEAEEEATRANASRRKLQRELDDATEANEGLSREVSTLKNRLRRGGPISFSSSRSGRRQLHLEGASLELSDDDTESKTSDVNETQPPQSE
inactive: [1] -0.082 | [2] 0.026 | epoxomicin 0.094 | [3] -0.025 | [4] -0.036 | [5] 0.024 | rosiglitazone 0.022 | [6] -0.064 | [7] -0.077 | saracatinib 0.019 | sotrastaurin -0.058 | alvocidib -0.034 | Tubastatin A 0.002 | [8] 0.024 | defactinib -0.039 | rucaparib -0.056 | [9] -0.005 | encorafenib 0.017 | [10] -0.023
active: volasertib -0.216

NDUFB10 (UniProt O96000)
inactive: [1] -0.008 | volasertib 0.056 | [2] -0.007 | epoxomicin 0.001 | [3] 0 | [4] 0.03 | [5] -0.005 | rosiglitazone 0.013 | [6] -0.043 | saracatinib -0.027 | sotrastaurin 0.008 | alvocidib -0.013 | Tubastatin A -0.022 | [8] -0.012 | defactinib -0.016 | rucaparib 0.012 | [9] -0.004 | encorafenib -0.005 | [10] -0.029
active: [7] -0.237

MSH2 (UniProt P43246)
Chain of UniProt P43246 (P43246 whole entry, looked up): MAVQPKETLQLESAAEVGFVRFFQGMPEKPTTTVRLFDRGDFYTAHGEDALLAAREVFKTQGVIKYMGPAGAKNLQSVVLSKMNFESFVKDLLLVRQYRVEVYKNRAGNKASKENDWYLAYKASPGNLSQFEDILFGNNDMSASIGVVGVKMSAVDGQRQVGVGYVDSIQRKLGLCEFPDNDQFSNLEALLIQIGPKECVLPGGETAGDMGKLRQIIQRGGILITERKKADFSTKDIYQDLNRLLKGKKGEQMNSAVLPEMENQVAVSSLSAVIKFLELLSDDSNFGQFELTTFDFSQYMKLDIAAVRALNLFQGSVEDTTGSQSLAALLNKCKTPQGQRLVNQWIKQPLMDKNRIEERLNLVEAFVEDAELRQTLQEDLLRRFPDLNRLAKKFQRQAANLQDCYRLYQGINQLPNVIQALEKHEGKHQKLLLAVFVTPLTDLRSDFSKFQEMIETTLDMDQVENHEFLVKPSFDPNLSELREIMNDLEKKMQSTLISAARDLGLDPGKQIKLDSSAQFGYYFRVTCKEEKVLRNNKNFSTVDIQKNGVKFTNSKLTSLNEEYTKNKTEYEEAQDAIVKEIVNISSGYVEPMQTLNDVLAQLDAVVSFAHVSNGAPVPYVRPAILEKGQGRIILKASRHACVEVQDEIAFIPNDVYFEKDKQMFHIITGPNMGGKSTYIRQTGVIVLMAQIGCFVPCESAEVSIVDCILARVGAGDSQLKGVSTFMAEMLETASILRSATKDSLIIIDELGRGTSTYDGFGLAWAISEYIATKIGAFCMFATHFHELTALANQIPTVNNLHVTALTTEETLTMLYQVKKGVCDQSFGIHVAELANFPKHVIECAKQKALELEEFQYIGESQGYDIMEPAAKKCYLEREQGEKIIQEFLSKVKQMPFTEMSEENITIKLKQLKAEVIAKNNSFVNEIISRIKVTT
inactive: [1] -0.103 | volasertib -0.173 | [2] 0.039 | epoxomicin 0.066 | [3] -0.034 | [4] 0.036 | [5] 0.059 | rosiglitazone 0.046 | [6] -0.019 | [7] -0.067 | saracatinib -0.006 | sotrastaurin -0.072 | alvocidib -0.111 | Tubastatin A 0.041 | [8] 0.065 | defactinib -0.153 | rucaparib -0.06 | [9] 0.031 | encorafenib 0.062 | [10] -0.037

MT-ATP6 (UniProt P00846)
inactive: [1] 0.043 | volasertib -0.091 | [2] -0.057 | epoxomicin 0.105 | [3] -0.053 | [4] -0.152 | [5] -0.095 | rosiglitazone 0.502 | [6] -0.239 | [7] -0.16 | saracatinib 0.253 | sotrastaurin -0.059 | alvocidib -0.058 | Tubastatin A 0.122 | [8] -0.018 | defactinib -0.095 | rucaparib 0.06 | [9] -0.176 | encorafenib 0.016 | [10] 0.05

OSBP (UniProt P22059)
inactive: [1] 0.056 | [2] 0.032 | epoxomicin 0.053 | [3] -0.101 | [4] -0.087 | [5] 0.013 | rosiglitazone 0.038 | [6] -0.064 | [7] 0.061 | saracatinib -0.051 | sotrastaurin -0.147 | alvocidib -0.028 | Tubastatin A 0.037 | [8] 0.062 | defactinib -0.066 | rucaparib -0.11 | [9] 0.062 | encorafenib -0.006 | [10] -0.001
active: volasertib 0.377

MYH11 isoform 2 (UniProt P35749)
inactive: [1] -0.021 | volasertib -0.045 | [2] 0.042 | epoxomicin 0.061 | [3] -0.005 | [4] 0.046 | [5] 0.019 | rosiglitazone 0.015 | [6] -0.077 | [7] -0.018 | saracatinib 0.069 | sotrastaurin -0.024 | alvocidib -0.024 | Tubastatin A -0.025 | [8] 0.03 | defactinib -0.039 | rucaparib -0.034 | [9] 0.009 | encorafenib 0.001 | [10] -0.022

MPP1 (UniProt Q00013)
Chain of UniProt Q00013 (Q00013 whole entry, looked up): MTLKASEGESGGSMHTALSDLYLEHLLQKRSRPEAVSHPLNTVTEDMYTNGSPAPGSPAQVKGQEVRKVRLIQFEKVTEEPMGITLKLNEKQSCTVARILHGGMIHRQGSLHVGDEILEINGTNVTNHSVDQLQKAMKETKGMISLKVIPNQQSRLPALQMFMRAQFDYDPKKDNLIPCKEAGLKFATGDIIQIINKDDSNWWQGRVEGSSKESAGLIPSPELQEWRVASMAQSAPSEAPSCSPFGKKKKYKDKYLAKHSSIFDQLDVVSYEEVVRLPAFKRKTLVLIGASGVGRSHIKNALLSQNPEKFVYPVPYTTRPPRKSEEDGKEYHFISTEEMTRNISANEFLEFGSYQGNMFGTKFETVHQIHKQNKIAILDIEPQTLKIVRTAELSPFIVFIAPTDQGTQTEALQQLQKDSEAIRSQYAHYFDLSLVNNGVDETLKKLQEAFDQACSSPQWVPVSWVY
active: [7] -0.256
inactive: [1] -0.039 | volasertib -0.112 | [2] 0.063 | epoxomicin 0.058 | [3] -0.025 | [4] -0.051 | [5] 0.011 | rosiglitazone 0.051 | [6] 0.043 | saracatinib -0.023 | sotrastaurin -0.085 | alvocidib -0.022 | Tubastatin A 0.051 | [8] 0.073 | defactinib -0.082 | rucaparib 0.104 | [9] 0.059 | encorafenib 0.067 | [10] -0.047

MMS19 isoform 8 (UniProt Q96T76)
Chain of UniProt Q96T76 (Q96T76 whole entry, looked up): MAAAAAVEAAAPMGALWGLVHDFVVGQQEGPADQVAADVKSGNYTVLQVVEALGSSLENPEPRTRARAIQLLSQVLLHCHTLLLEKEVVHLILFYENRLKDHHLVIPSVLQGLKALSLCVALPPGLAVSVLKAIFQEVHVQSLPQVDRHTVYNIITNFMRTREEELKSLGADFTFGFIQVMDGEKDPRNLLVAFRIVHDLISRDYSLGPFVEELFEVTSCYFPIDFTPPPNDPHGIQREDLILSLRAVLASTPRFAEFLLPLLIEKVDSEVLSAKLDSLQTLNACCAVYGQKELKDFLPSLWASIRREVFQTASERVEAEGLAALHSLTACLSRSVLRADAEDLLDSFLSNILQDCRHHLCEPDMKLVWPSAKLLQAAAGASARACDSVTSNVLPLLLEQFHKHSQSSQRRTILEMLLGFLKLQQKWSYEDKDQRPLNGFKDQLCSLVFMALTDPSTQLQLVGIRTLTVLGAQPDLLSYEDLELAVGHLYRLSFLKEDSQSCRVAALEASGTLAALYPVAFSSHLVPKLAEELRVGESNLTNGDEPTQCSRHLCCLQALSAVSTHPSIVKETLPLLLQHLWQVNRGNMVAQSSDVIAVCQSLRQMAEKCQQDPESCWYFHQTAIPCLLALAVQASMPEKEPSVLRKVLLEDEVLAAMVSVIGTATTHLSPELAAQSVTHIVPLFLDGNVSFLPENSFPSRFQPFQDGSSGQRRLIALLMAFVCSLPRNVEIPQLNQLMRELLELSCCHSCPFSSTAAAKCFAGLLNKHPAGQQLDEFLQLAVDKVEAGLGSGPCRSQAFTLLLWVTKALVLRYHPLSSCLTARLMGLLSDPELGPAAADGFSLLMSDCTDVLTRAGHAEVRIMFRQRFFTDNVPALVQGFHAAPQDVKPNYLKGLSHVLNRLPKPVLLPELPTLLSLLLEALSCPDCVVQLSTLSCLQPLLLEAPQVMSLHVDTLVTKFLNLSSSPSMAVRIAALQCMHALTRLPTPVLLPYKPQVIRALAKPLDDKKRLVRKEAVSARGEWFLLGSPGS
active: volasertib -0.43
inactive: [1] -0.102 | [2] 0.075 | epoxomicin 0.013 | [3] -0.009 | [4] -0.052 | [5] 0.11 | rosiglitazone 0.076 | [6] 0.051 | [7] -0.085 | saracatinib -0.013 | sotrastaurin -0.156 | alvocidib -0.115 | Tubastatin A -0.071 | [8] 0.003 | defactinib -0.127 | rucaparib 0.052 | [9] -0.003 | encorafenib 0.099 | [10] -0.008

MUL1 (UniProt Q969V5)
inactive: [1] 0.061 | volasertib 0 | [2] 0.045 | epoxomicin 0.04 | [3] -0.004 | [4] 0.014 | [5] -0.028 | rosiglitazone 0.052 | [6] -0.004 | [7] -0.115 | saracatinib 0.054 | sotrastaurin 0.079 | alvocidib -0.013 | Tubastatin A 0.047 | [8] 0.056 | defactinib 0.059 | rucaparib 0.072 | [9] -0.018 | encorafenib -0.074 | [10] 0.079
